Experimental data: PubChem BioAssay (EPA / NIEHS)
Records with an inconclusive call do not appear. Active and inactive are the calls of the source. How the source made its calls, unless noted: active means hit-call score of the fitted dose curve at least 0.9, where 1 is the maximum; inconclusive means response in the unintended direction; inactive means score below 0.9.

Columns and labels:
SERPINA7 (gene 6906) = assay: CCTE_GLTED_hTBG: CCTE's human Thyroxine-binding Globulin (TBG) Inhibition Assay, Great Lakes Toxicology and Ecology Division (GLTED) Lab (AID 2284343);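 further: active chemicals lower fluorescence versus DMSO baseline by displacing probe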
Outline: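 Fluorescence (ex 380/em 475) reports ANSA displaced from human TBG after a 2 h incubation with test chemical, without cells. Loss of signal indicates displacement, with DMSO serving as baseline.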

[1] = VALA_MIGHUV1_ScratchOnly_WoundArea: VALA Sciences human Umbilical Vein Endothelial Cell Migration (MIGHUV) Assay, Area of Scratch Wound Inhibited Recovery (AID 2284336)
Outline: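 Wound area remaining after 24 h recovery imaged by Hoechst nuclear fluorescence in scratched HUVEC cultures, chemicals added within 30 min of scratching across a 6-point series. Gain of signal fitted against 0.1% DMSO; cytochalasin D positive control.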

[2] = CCTE_Deisenroth_H295R-HTRF_384WELL_ESTRADIOL: CCTE's H295R-HTRF Assay Evaluation of Estradiol Concentration, Deisenroth Lab (AID 2284361; active means hit-call score of the fitted dose curve at least 0.9, where 1 is the maximum; inactive means score below 0.9); conditions: actives raise or lower the signal
Outline: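 Estradiol secreted into medium by H295R adrenocortical cells, quantified by HTRF after 48 h dosing over a nine-point 0.001 - 100 uM final range; gain or loss versus DMSO. Parallel ATP-luminescence viability readout; n=5 experiments.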

[3] = CCTE_Deisenroth_H295R-HTRF_384WELL_TESTOSTERONE: CCTE's H295R-HTRF Assay Evaluation of Testosterone Concentration, Deisenroth Lab (AID 2284373; active means hit-call score of the fitted dose curve at least 0.9, where 1 is the maximum; inactive means score below 0.9); conditions: actives raise or lower the signal
Outline: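 H295R cells were acclimated 24 h, then exposed 48 h to nine concentrations (0.001–100 uM final) in technical triplicate, n=5. Testosterone in conditioned medium was measured by HTRF (em 620/665 nm). Fitting was bidirectional versus DMSO; CellTiter-Glo viability ran on the same plates.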

[4] = system: SRY-box transcription factor 17 (SOX17) Protein Expression, Deisenroth Lab, SOX17 (gene 64321); assay: CCTE_Deisenroth_DEVTOX-GLR_legacy_Sox17: (Legacy) CCTE's DevTox GLR-Endo Assay Evaluation of SRY-box transcription factor 17 (SOX17) Protein Expression, Deisenroth Lab (AID 2284341; active means hit-call score of the fitted dose curve at least 0.9, where 1 is the maximum; inactive means score below 0.9); conditions: actives raise or lower the signal
Outline: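 Percent SOX17-positive cells, scored by high-content imaging as mean intensity exceeding pluripotent-control median by 5x BMAD, divided by cell count. Human RUES2-GLR endoderm differentiation, 48 h, two exposures 24 h apart, 1 nM–200 uM; DMSO-referenced bidirectional fitting.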

[5] = system: SRY-box transcription factor 2 (SOX2) Protein Expression, Deisenroth Lab, SOX2 (gene 6657); assay: CCTE_Deisenroth_DEVTOX-GLR_legacy_Sox2: (Legacy) CCTE's DevTox GLR-Endo Assay Evaluation of SRY-box transcription factor 2 (SOX2) Protein Expression, Deisenroth Lab (AID 2284346; active means hit-call score of the fitted dose curve at least 0.9, where 1 is the maximum; inactive means score below 0.9)
Outline: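 Percent Sox2-positive cells was scored by high-content imaging of 5 fields per well. Positivity cutoff was 5x BMAD over the directed endoderm control, and the DMSO median was subtracted. Cells were RUES2-GLR, dosed twice at 24-h intervals over 48 h of differentiation (1 nM-200 uM).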

[6] = CCTE_Mundy_HCI_iCellGluta_NOG_NeuronCount: CCTE's Neurite Outgrowth Assay in iCellGluta cells for Neuron Count, Mundy Lab (AID 2284340);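 further: cells fixed about 48 h after compound addition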
Outline: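 Neuron count read by automated high-content imaging of Hoechst 33342 and betaIII-tubulin/Alexa Fluor-488 labelling in human iPSC glutamatergic neurons. Activity fitted relative to DMSO.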

[7] = CCTE_Mundy_HCI_iCellGluta_NOG_NeuriteCount: CCTE's Neurite Outgrowth Assay in iCellGluta cells for Neurite Count, Mundy Lab (AID 2284342);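 further: chemical exposure about 48 hours starting 2 hours after plating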
[8] = VALA_TUBHUV_Agonist_TubuleLength: VALA Sciences human Umbilical Vein Endothelial Tubule Formation (TUBHUV) Agonism Assay (AID 2284337)
Outline: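 Tubule length quantified by CD31 immunofluorescence imaging after fixation. HUVEC-HDF co-cultures (1:3) pre-grown 3 days with 10 ng/ml VEGF, then dosed 3 days in VEGF medium; 0.1 % DMSO vehicle baseline.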

[9] = VALA_TUBIPS_Agonist_CellCount: Viability Assessment in the VALA Sciences human iPS-derived Endothelial Tubule Formation (TUBIPS) Agonism Assay (AID 2284338)

## Cc1oc2c(NC(=O)c3c(Cl)cccc3Cl)cccc2c1C(C)(C)O
SERPINA7 (gene 6906)
  AC50: 13.6 µM (active)

## O=C(Nc1ccc(Cl)cc1)Nc1ccc(Cl)c(Cl)c1
[1]
  outcome: inactive

## O=c1c(-c2ccc(O)cc2)coc2cc(O)cc(O)c12
[2]
  AC50: 21.6 µM (active)
[3]
  AC50: 6.78 µM (active)

## CC(C)(c1cc(Br)c(O)c(Br)c1)c1cc(Br)c(O)c(Br)c1
SERPINA7 (gene 6906)
  AC50: 2.16 µM (active)

## CC/C(=C(/CC)c1ccc(O)cc1)c1ccc(O)cc1
[4]
  AC50: 1.24 µM (active)
SERPINA7 (gene 6906)
  AC50: 1.87 µM (active)
[5]
  AC50: 2.43 µM (active)

## CCCCCCCCOc1ccc(C(=O)c2ccccc2)c(O)c1
SERPINA7 (gene 6906)
  AC50: 39.1 µM (active)

## O=C(O)Cc1cc(I)c(Oc2ccc(O)c(I)c2)c(I)c1
SERPINA7 (gene 6906)
  AC50: 0.0733 µM (active)

## CO[C@H]1/C=C/O[C@@]2(C)Oc3c(C)c(O)c4c(O)c(c(/C=N/N5CCN(C)CC5)c(O)c4c3C2=O)NC(=O)/C(C)=C\C=C\[C@H](C)[C@H](O)[C@@H](C)[C@@H](O)[C@@H](C)[C@H](OC(C)=O)[C@@H]1C
[4]
  AC50: 72.4 µM (active)
[5]
  outcome: inactive

## Clc1ccccc1C(c1ccccc1)(c1ccccc1)n1ccnc1
[2]
  AC50: 0.129 µM (active)
[3]
  AC50: 0.117 µM (active)

## CN(C)c1ccc(C(=C2C=CC(=[N+](C)C)C=C2)c2ccc(N(C)C)cc2)cc1
SERPINA7 (gene 6906)
  AC50: 50 µM (active)

## O=C1O[C@H]([C@@H](O)CO)C(O)=C1O
[6]
  outcome: inactive
[7]
  outcome: inactive

## CCCCCCCCOC(=O)c1cc(O)c(O)c(O)c1
[8]
  AC50: 50 µM (active)
[9]
  AC50: 24.2 µM (active)
SERPINA7 (gene 6906)
  AC50: 3.42 µM (active)

## CCCCOC(=O)c1ccc(O)cc1
[4]
  AC50: 55.3 µM (active)
[5]
  AC50: 100 µM (active)
[2]
  AC50: 54.3 µM (active)
[3]
  outcome: inactive
